Results: publication PMC7862700, “An all-to-all approach to the identification of sequence-specific readers for epigenetic DNA modifications on cytosine”

Assays:
Assay in all cases: DAPPL (digital affinity profiling via proximity ligation, sequencing); 10 mM Tris-HCl pH 7.5, 50 mM NaCl, 1 mM DTT, 4% glycerol, room temperature, 30 min; GST-TFs on glutathione beads, 16-mer random dsDNA library, 0.1% formaldehyde crosslink after washing; high values mean tight binding
[1] = biological target: T1, FLI1 (Homo sapiens, UniProt Q01543 1-452); conditions: protein: recombinant; tags: N-terminal GST; dsDNA, one strand shown
T1 sequence: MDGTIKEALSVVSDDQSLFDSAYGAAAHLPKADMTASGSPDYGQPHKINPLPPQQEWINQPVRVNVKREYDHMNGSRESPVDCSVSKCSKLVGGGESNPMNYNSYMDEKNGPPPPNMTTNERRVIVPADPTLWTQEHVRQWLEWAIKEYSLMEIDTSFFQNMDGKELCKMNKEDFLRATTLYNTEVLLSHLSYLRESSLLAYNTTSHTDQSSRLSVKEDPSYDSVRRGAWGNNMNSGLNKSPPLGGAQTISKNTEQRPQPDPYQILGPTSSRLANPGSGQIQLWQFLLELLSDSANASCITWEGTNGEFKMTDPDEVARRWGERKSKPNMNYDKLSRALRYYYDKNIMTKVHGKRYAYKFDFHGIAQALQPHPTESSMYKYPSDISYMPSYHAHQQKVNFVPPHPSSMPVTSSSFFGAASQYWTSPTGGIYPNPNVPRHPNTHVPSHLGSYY
In short: (§1)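 Pools were built from human transcription factors expressed in yeast as GST fusions, captured on glutathione beads and DNA-barcoded, along with a tag-only sample. Incubation with 200 nmole of a 16-mer random double-stranded DNA library lasted 30 min at room temperature in Tris/NaCl/DTT/glycerol buffer, and was followed by washing, 0.1% formaldehyde crosslinking, proximity ligation, PCR amplification and Illumina NextSeq500 sequencing. Binding signal is the quotient of each hexamer's read frequency for a factor and its frequency for the tag-only sample.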

[2] = biological target: T2, ELK1 (Homo sapiens, UniProt P19419 1-428); conditions: protein: recombinant; tags: N-terminal GST; dsDNA, one strand shown
T2 sequence: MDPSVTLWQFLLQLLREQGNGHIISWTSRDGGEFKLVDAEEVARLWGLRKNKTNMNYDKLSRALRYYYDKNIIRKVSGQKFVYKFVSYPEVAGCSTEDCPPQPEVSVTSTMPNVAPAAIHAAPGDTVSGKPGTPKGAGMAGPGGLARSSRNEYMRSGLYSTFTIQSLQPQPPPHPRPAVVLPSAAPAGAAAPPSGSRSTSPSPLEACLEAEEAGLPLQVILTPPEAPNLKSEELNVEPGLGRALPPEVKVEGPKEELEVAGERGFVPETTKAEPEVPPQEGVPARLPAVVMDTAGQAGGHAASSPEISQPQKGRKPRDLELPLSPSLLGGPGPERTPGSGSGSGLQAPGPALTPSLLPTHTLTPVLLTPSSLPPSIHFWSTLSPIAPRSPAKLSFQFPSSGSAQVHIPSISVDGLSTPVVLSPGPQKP
In short: as §1

[3] = biological target: T3, GABPA (Homo sapiens, UniProt Q06546 1-454); conditions: protein: recombinant; tags: N-terminal GST; dsDNA, one strand shown
T3 sequence: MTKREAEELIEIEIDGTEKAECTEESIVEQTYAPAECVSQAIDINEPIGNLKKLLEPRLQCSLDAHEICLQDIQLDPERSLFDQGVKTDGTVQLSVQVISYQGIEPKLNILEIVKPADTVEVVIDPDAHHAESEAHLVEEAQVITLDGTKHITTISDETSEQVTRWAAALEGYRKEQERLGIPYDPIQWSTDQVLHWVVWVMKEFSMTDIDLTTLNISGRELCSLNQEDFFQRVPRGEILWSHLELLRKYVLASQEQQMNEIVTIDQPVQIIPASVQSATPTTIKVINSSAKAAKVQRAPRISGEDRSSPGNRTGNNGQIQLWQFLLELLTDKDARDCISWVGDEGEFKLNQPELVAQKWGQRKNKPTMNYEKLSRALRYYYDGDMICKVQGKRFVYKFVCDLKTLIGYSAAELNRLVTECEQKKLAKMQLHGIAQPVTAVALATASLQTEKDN
In short: as §1

[4] = biological target: T4, ERG (Homo sapiens, UniProt P11308 1-479); conditions: protein: recombinant; tags: N-terminal GST; dsDNA, one strand shown
T4 sequence: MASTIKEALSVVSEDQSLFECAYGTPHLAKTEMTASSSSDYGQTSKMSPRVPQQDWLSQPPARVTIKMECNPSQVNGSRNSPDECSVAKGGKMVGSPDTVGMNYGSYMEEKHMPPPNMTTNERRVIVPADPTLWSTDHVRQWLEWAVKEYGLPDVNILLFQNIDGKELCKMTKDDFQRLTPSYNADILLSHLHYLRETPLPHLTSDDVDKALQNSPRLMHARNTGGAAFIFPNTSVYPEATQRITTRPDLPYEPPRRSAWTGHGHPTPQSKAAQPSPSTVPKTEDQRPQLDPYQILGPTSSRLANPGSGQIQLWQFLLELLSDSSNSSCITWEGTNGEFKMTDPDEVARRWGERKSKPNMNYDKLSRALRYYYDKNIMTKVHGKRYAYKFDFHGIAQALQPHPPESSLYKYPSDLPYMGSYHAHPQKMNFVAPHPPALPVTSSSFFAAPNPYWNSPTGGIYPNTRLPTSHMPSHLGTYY
In short: as §1

[5] = biological target: ELF1 (Homo sapiens, UniProt P32519 1-619); conditions: protein: recombinant; tags: N-terminal GST; dsDNA, one strand shown
ELF1, sequence (P32519 whole entry): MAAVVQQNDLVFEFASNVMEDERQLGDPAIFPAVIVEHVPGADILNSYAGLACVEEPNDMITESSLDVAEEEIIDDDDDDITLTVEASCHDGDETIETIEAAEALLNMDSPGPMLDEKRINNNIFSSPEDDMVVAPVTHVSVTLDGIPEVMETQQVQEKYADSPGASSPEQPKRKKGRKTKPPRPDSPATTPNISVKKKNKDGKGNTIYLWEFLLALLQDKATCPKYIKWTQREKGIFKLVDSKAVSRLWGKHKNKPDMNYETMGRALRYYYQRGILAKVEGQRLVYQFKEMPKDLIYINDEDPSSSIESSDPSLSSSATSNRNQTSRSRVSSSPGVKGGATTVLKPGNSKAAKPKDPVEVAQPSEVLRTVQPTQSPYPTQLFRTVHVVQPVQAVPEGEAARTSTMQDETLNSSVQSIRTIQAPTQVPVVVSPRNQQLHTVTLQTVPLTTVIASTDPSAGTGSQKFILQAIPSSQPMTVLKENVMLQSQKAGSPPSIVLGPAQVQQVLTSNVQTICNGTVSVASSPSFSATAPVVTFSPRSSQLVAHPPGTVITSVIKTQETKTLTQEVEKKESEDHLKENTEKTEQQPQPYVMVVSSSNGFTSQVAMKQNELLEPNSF
In short: as §1

[6] = biological target: T5, EHF (Homo sapiens, UniProt Q9NZC4 1-300); conditions: protein: recombinant; tags: N-terminal GST; dsDNA, one strand shown
T5 sequence: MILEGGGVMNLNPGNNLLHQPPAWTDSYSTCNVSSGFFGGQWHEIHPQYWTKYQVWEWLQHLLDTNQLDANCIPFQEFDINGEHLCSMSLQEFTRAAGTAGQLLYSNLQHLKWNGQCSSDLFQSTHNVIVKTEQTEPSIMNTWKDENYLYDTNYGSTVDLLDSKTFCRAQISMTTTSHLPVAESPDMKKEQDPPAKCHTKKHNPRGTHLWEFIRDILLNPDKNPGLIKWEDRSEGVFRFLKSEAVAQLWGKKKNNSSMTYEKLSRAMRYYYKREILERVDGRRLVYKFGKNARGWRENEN
In short: as §1

[7] = biological target: SPI1 (Homo sapiens, UniProt P17947 1-270); conditions: protein: recombinant; tags: N-terminal GST; dsDNA, one strand shown
In short: as §1

[8] = biological target: SPIB (Homo sapiens, UniProt Q01892 1-262); conditions: protein: recombinant; tags: N-terminal GST; dsDNA, one strand shown
SPIB, sequence (Q01892 whole entry): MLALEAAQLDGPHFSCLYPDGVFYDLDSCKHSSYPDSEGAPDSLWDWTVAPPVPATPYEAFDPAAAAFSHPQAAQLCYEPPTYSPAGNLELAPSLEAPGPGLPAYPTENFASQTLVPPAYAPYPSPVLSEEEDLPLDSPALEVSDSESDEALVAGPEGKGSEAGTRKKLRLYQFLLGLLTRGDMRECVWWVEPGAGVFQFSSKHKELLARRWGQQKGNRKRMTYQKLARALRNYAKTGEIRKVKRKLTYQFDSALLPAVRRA
In short: as §1

[9] = biological target: T6, ELK3 (Homo sapiens, UniProt P41970 1-407); conditions: protein: recombinant; tags: N-terminal GST; dsDNA, one strand shown
T6 sequence: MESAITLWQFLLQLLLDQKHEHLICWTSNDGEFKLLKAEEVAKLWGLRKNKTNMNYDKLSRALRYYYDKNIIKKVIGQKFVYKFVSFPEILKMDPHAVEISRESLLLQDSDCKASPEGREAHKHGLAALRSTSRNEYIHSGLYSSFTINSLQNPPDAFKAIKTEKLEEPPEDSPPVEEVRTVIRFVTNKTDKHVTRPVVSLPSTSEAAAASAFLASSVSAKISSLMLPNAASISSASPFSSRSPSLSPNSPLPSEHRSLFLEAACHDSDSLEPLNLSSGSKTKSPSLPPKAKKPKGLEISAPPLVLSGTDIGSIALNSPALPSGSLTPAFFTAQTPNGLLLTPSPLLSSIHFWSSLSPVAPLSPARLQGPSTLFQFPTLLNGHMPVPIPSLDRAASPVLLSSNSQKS
In short: as §1

[10] = biological target: T7, FEV (Homo sapiens, UniProt Q99581 1-238); conditions: protein: recombinant; tags: N-terminal GST; dsDNA, one strand shown
T7 sequence: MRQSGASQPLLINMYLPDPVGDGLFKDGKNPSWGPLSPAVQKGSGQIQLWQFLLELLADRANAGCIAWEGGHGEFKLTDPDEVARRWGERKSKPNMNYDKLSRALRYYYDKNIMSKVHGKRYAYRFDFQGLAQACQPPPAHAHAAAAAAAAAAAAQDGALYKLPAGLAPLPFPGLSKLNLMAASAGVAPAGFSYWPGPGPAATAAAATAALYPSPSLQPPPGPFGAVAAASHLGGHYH
In short: as §1

[11] = biological target: ETV5 (Homo sapiens, UniProt P41161 1-510); conditions: protein: recombinant; tags: N-terminal GST; dsDNA, one strand shown
ETV5, sequence (P41161 whole entry): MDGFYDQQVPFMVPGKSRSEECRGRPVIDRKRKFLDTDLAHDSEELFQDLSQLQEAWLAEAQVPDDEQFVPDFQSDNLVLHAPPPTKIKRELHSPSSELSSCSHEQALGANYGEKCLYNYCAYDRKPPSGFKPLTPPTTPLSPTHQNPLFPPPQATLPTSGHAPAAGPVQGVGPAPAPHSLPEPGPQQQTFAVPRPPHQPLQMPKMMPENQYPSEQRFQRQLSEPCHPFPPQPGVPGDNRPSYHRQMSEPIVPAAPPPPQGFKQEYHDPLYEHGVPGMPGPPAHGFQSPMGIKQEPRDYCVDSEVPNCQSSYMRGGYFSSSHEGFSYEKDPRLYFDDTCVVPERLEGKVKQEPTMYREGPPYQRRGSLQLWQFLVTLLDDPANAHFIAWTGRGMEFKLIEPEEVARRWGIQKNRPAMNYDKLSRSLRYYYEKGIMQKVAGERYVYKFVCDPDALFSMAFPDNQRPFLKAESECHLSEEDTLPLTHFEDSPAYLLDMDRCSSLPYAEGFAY
In short: as §1

[12] = biological target: HSF1 (Homo sapiens, UniProt Q00613 1-529); conditions: protein: recombinant; tags: N-terminal GST; chain copies: 3; dsDNA, one strand shown
HSF1, sequence (Q00613 whole entry): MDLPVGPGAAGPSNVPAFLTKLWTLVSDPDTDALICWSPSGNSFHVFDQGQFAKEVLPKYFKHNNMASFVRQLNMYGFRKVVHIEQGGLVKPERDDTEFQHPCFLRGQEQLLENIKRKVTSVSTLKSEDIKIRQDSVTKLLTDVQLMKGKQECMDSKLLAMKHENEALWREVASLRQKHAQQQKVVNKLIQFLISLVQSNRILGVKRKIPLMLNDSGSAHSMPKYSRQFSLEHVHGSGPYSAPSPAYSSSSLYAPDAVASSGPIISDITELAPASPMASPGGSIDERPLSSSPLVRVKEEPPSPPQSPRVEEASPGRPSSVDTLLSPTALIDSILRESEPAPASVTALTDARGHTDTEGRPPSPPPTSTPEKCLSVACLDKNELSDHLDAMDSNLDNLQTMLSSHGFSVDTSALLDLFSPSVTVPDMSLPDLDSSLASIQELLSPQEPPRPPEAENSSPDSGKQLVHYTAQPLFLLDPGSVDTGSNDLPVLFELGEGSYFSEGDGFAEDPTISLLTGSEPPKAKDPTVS
In short: as §1

[13] = biological target: T8, SPIC (Homo sapiens, UniProt Q8N5J4 1-248); conditions: protein: recombinant; tags: N-terminal GST; dsDNA, one strand shown
T8 sequence: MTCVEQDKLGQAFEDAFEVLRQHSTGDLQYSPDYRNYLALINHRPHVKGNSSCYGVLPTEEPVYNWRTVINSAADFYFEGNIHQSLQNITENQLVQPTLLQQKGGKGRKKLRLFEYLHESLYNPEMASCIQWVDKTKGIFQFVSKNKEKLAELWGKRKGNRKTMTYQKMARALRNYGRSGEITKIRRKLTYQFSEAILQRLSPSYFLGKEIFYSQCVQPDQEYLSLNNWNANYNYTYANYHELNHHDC
In short: as §1

[14] = biological target: ELF4 (Homo sapiens, UniProt Q99607 1-663); conditions: protein: recombinant; tags: N-terminal GST; dsDNA, one strand shown
ELF4, sequence (Q99607 whole entry): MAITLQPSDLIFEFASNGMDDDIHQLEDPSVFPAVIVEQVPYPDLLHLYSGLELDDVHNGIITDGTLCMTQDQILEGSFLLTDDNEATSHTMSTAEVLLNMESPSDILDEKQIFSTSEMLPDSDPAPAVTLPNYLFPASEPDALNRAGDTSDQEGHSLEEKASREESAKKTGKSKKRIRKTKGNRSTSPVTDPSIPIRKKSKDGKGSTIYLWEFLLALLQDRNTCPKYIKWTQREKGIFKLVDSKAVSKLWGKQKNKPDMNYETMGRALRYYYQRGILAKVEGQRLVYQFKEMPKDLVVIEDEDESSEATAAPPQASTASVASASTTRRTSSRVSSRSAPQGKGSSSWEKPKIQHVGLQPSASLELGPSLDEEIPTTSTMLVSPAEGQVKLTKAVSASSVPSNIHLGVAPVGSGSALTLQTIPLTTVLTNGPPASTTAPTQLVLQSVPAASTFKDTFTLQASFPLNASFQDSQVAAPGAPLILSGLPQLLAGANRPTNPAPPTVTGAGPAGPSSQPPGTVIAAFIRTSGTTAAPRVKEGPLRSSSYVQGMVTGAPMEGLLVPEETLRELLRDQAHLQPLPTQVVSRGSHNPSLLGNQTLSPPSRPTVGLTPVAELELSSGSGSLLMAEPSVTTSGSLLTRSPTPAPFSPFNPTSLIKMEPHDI
In short: as §1

[15] = biological target: T9, ELK4 (Homo sapiens, UniProt P28324-2 1-405); conditions: protein: recombinant; tags: N-terminal GST; dsDNA, one strand shown
T9 sequence: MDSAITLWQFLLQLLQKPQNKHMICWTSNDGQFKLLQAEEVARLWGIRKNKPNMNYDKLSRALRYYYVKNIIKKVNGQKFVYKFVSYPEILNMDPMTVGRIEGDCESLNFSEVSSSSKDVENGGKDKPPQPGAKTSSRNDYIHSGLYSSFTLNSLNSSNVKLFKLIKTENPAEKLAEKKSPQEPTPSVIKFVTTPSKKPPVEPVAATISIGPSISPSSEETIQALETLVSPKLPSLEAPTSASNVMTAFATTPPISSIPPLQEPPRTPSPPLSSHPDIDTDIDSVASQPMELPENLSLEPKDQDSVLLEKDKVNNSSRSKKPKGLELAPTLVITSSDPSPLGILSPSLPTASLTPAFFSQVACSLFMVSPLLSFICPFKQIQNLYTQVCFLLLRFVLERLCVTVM
In short: as §1

[16] = biological target: T10, ETV2 (Homo sapiens, UniProt O00321 1-342); conditions: protein: recombinant; tags: N-terminal GST; dsDNA, one strand shown
T10 sequence: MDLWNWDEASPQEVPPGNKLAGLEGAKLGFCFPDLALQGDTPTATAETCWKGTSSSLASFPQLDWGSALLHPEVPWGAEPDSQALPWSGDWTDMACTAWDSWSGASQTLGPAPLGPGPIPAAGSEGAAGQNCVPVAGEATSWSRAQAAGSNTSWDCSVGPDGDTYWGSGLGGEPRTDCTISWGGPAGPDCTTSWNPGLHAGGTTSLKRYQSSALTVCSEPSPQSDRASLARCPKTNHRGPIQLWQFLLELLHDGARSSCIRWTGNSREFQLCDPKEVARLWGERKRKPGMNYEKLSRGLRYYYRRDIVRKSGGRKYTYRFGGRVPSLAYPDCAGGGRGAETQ
In short: as §1

[17] = biological target: T11, ELF3 (Homo sapiens, UniProt P78545 1-371); conditions: protein: recombinant; tags: N-terminal GST; dsDNA, one strand shown
T11 sequence: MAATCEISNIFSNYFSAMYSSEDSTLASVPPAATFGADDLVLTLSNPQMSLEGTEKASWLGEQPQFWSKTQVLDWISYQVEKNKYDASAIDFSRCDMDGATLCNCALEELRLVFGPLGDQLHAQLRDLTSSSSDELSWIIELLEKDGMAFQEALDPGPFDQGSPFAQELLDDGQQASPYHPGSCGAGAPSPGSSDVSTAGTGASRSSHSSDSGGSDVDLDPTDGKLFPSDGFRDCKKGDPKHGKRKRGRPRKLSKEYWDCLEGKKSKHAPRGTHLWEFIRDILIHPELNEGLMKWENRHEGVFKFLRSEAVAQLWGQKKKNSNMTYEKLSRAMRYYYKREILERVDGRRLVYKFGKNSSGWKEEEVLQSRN
In short: as §1

[18] = biological target: CRX (Homo sapiens, UniProt O43186 1-299); conditions: protein: recombinant; tags: N-terminal GST; dsDNA, one strand shown
CRX, sequence (O43186 whole entry): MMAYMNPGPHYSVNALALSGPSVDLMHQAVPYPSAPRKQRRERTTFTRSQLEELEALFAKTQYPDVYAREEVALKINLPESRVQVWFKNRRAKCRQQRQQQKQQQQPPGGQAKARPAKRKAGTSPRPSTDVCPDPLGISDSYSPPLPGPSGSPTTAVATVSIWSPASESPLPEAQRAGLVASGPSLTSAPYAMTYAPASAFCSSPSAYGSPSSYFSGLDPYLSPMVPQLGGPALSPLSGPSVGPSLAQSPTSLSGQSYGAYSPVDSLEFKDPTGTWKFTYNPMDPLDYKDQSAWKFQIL
In short: as §1

[19] = biological target: ETV1 (Homo sapiens, UniProt P50549 1-477); conditions: protein: recombinant; tags: N-terminal GST; dsDNA, one strand shown
ETV1, sequence (P50549 whole entry): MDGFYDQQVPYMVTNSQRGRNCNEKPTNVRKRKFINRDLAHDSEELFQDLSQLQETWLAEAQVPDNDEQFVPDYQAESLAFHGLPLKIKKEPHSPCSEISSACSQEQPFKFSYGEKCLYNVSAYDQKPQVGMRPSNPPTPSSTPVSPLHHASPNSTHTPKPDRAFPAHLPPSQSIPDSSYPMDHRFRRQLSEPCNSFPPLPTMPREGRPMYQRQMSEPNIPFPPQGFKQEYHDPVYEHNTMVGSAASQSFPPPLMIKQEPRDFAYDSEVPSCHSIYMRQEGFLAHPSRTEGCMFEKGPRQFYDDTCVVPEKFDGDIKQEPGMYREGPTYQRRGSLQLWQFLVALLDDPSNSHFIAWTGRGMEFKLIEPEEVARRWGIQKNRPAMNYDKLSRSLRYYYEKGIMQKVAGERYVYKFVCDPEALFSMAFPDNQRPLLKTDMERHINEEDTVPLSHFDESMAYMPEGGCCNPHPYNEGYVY
In short: as §1

In the case of CGATCC, the binding signal [1] is reported as 1.26 fold enrichment (6-mer frequency, TF over GST control), the binding signal [2] is reported as 1.14 fold enrichment (6-mer frequency, TF over GST control) and the binding signal [3] is reported as 1.19 fold enrichment (6-mer frequency, TF over GST control). For the same sequence, the binding signal [4] was 1.21 fold enrichment (6-mer frequency, TF over GST control), the binding signal [5] was 1.27 fold enrichment (6-mer frequency, TF over GST control) and the binding signal [6] was 1.22 fold enrichment (6-mer frequency, TF over GST control). For the same sequence, the binding signal [7] was 1.25 fold enrichment (6-mer frequency, TF over GST control), the binding signal [8] was 1.22 fold enrichment (6-mer frequency, TF over GST control) and the binding signal [9] was 1.38 fold enrichment (6-mer frequency, TF over GST control). The binding signal [10] was 1.2 fold enrichment (6-mer frequency, TF over GST control), the binding signal [11] was 1.19 fold enrichment (6-mer frequency, TF over GST control) and the binding signal [12] was 1.31 fold enrichment (6-mer frequency, TF over GST control). For the same sequence, the binding signal [13] was 1.11 fold enrichment (6-mer frequency, TF over GST control), the binding signal [14] was 1.21 fold enrichment (6-mer frequency, TF over GST control) and the binding signal [15] was 1.11 fold enrichment (6-mer frequency, TF over GST control). For the same sequence, the binding signal [16] was 1.19 fold enrichment (6-mer frequency, TF over GST control), the binding signal [17] was 1.08 fold enrichment (6-mer frequency, TF over GST control) and the binding signal [18] was 1.27 fold enrichment (6-mer frequency, TF over GST control). For the same sequence, the binding signal [19] was 1.25 fold enrichment (6-mer frequency, TF over GST control).
